Out of some 52,000 compounds screened, about 4,300 (8.3%) were called active. This is one part of a sample in which actives are shown more often than they occur. Rule as the data show it: active = survival mostly below about 52% (no sharp cut-off); inactive = mostly above about 56%.
The compounds below were run on DeltatarO mutant (assay: growth inhibition of S. aureus wild type versus tarO mutant, primary screen, teichoic acid synthesis inhibitors, RN4220, OD600 (AID 463173)). Conditions: OD600, 18 h, hits give low values, screened at 18.75 µg/mL (by protocol).
For `CCOC(=O)c1sc2ccccc2c1S(=O)(=O)Nc1cccc(C(F)(F)F)c1`, the survival was 63% (inactive).
For `Cc1cccc(NC(=O)C(=O)NCC(c2cccnc2)N2CCc3ccccc32)c1C` (stereo unspecified), the survival was 53% (inactive).
For `Cc1ccc2c(CC(=O)Nc3nnc(C(C)C)s3)coc2c1C`, the survival was 101% (inactive).
`Cc1cc(C)cc(NC2=CC(c3cccc(F)c3)N(c3cc(C)cc(C)c3)C2=O)c1` (stereo unspecified) was tested, and the survival was 87% (inactive).
`Oc1c(C(c2ccc(Cl)cc2)N2CCC3(CC2)OCCO3)sc2nc(-c3ccco3)nn12` (stereo unspecified) was tested, and the survival was 32% (active).
For `O=C(NCc1ccccc1Br)c1cnc2sc(N3CCCCCC3)nn2c1=O`, the survival was 94% (inactive).
With `Cc1ccccc1-c1nnc(CN2CCN(c3ccccn3)CC2)o1` the survival was 120% (inactive).
With `Cn1c(C(=O)NCc2ccc(F)cc2)cc2cc(S(=O)(=O)N3CCCCC3)ccc21` the survival was 126% (inactive).
In the case of `CCCCCn1c(-c2ccc(OC)c(OC)c2)nc2ccccc21`, the survival is reported as 1% (active).
With `Cc1ccc2onc(CC(=O)N3CCN(c4ccc(Cl)cc4)CC3)c2c1` the survival was 30% (active).
For `Cn1c(=O)oc2cc(S(=O)(=O)CCC(=O)N3CCN(c4cccc(Cl)c4)CC3)ccc21`, the survival was 81% (inactive).
With `CC(C)c1noc(-c2ccccc2OCC(=O)Nc2ccc([N+](=O)[O-])cc2)n1` the survival was 61% (inactive).
For `COc1ccc(-c2cn3c(n2)sc2cc(C(=O)NCCCc4ccccc4)ccc23)cc1`, the survival was 65% (inactive).
With `CC(C)(C)C(=O)OCc1cc(=O)n2nc(C3CCCCC3)sc2n1` the survival was 80% (inactive).
For `CCOc1ccc(Br)cc1C1NC(=O)c2c(sc3c2CCN(C)C3)N1` (stereo unspecified), the survival was 60% (inactive).
With `CCN(CC)CCCNC(=O)CSc1nc2nc(C)c(Cc3c(F)cccc3Cl)c(C)n2n1` the survival was 146% (inactive).
In the case of `Cc1cc(N2CCCCC2)nc2ccc(NC(=O)/C=C/c3ccccc3OC(C)C)cc12`, the survival is reported as 73% (inactive).
With `CCc1ccc2oc(-c3cccc(NC(=O)c4cc5ccccc5o4)c3)nc2c1` the survival was 14% (active).
In the case of `CCC1CCCCN1CCCNC(=O)CN1C(=O)c2cccnc2Oc2ccc(C)cc21` (stereo unspecified), the survival is reported as 78% (inactive).
`CCC1/C(=N\O)CC(c2ccco2)NC1c1ccco1` (stereo unspecified) was tested, and the survival was 84% (inactive).
For `COc1ccc2c(c1)sc1ncc(C(=O)NCc3ccccc3F)c(=O)n12`, the survival was 101% (inactive).
In the case of `Cc1nn(-c2ccccc2)c(OC(=O)C(C)C)c1Sc1ccc(Cl)cc1`, the survival is reported as 36% (active).
In the case of `Cc1ccccc1NC(=O)c1c(NC(=O)c2ccccc2)sc2c1CCC2`, the survival is reported as 126% (inactive).
In the case of `CCCc1cc(=O)oc2cc(C)c3c(-c4ccccc4)c(C)oc3c12`, the survival is reported as -10% (active).
With `COc1ccc(CCNC(c2ccc(F)cc2)c2nnc(-c3ccccc3Cl)o2)cc1OC` (stereo unspecified) the survival was 57% (inactive).
With `Cc1ccccc1OCC(=O)Nc1nnc(SCc2cc(=O)n3cc(Cl)ccc3n2)s1` the survival was 84% (inactive).
